Legend:
Type in all cases: functional
[1] = molecular target: Solute carrier family 2, facilitated glucose transporter member 1 (Homo sapiens) (UniProt P11166); experiment: ST_JUDE_LEISH: Cytotoxicity at 2uM final concentration against transgenic Leishmania Mexicana promastigotes LmGLUT1 that are glucose transport deficient and complemented with the human glucose transporter GLUT1. Activity is measured by DNA content using SYBR green in vitro
[2] = molecular target: Hexose transporter 1 (Plasmodium falciparum) (UniProt O97467); experiment: ST_JUDE_LEISH: Cytotoxicity at 2uM final concentration against transgenic Leishmania Mexicana promastigotes LmPfHT that are glucose transport deficient and complemented with the Plasmodium falciparum hexose transporter. Activity is measured by DNA content using SYBR green in vitro
[3] = molecular target: Glucose transporter (Leishmania mexicana) (UniProt O61059); experiment: ST_JUDE_LEISH: Cytotoxicity at 2uM final concentration against transgenic Leishmania Mexicana promastigotes LmGT2 that are glucose transport deficient and complemented with the L. Mexicana glucose transporter 2. Activity is measured by DNA content using SYBR green in vitro

Solute carrier family 2, facilitated glucose transporter member 1 (Homo sapiens), sequence (P11166 whole entry): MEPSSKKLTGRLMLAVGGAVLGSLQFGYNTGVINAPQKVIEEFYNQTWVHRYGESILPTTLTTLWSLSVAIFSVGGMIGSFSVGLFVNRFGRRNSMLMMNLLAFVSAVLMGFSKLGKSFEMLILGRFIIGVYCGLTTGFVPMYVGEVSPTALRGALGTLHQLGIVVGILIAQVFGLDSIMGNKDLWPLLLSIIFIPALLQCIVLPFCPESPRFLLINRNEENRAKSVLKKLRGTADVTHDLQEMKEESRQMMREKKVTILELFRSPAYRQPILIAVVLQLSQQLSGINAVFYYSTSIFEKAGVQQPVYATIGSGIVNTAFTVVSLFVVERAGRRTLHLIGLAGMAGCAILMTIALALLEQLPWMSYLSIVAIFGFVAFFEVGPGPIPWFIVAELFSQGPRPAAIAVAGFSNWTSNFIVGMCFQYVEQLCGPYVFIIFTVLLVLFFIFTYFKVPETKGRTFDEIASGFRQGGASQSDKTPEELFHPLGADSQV

Row | SMILES | inhibition [1] [%] | inhibition [2] [%] | inhibition [3] [%]
1 | CC(C)N(Cc1ccccc1)C(=O)CN1C(=O)COc2ccc(S(=O)(=O)N3CCCCCC3)cc21 | 4.92 | 1.02 | 10.5
2 | Cc1cccc2nc(-c3ccc(-c4cccc(CNC5CCN(C)CC5)c4)s3)[nH]c12 | -2.43 | 2.74 | -0.61
3 | CCOc1cc(C(C)C)ccc1N1CCN(CCCCNC(=O)c2ccc(NC(=O)c3ccc(Cl)cc3)cc2)CC1 | 4.38 | 2.39 | 2.86
4 | O=C(Nc1n[nH]c2nc(-c3ccco3)c(Br)cc12)c1ccc(CN2CCCC2)cc1 | 1.9 | 3.71 | 3.01
5 | CCc1cn2c3c(cc(C(=O)N[C@@H](Cc4ccccc4)[C@H](O)CNC4CCC4)cc13)N(C)S(=O)(=O)CC2 | 2.42 | 5.19 | 1.83
6 | O=C(NCc1ccccc1)c1ccc(C(=O)NCC2CNCCO2)cc1 (stereo unspecified) | 5.08 | 6.24 | 9.54
7 | Cc1[nH]c(C)c(-c2ccc(-c3ccccc3F)nc2)c(=O)c1Br | 2.19 | 4.24 | 1.41
8 | Cc1cc(C)cc(N2C(N)=NC(N)=NC2(C)C)c1 | 7.13 | 5.93 | 5.97
9 | Fc1cccc(Nc2nc(NCc3ccc(OCc4ccccc4)cc3)nc(Nc3cccc(F)c3)n2)c1 | 11.8 | 9.09 | 8.22
10 | O=C1Nc2cccc3c2C1(CCCN1CCC(c2c[nH]c4cc(C(F)(F)F)ccc24)CC1)CCC3 (stereo unspecified) | -0.49 | -2.03 | -0.71
11 | Nc1cc(/C=C/c2ccc([N+](=O)[O-])o2)nc2ccccc12 | 104 | 104 | 101
12 | CCCc1ccc(C2CCN(CCCCNC(=O)c3ccc(NC(=O)c4ccc(Cl)cc4)cc3)CC2)cc1 | 0.56 | -1 | 0.1

— ChEMBL document CHEMBL3433997, “St. Jude Leishmania screening dataset” (2016)
